# The list is not random: actives were taken first. Their share in the collection is about 4.5%.
# tim23-1 inh = growth inhibitors of tim23-1 mutant yeast, primary screen, luminescence, uHTS | S. cerevisiae tim23-1 growth, BacTiter-Glo luminescence, 24 h | inhibition, % at 20 µM | 330,000 tested, 1.3% active | AID 463212, 2010;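 active = growth inhibition of the mutant yeast at or above 50%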;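 note: temperature-sensitive mutant grown at 25 °C; plate controls were DMSO-treated mutant yeast for no effect and medium wells lacking yeast for full effect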
# SKKanGAS inh = S. pyogenes SKKanGAS growth inhibitors in kanamycin, primary screen, streptokinase expression inhibitor project, SKKanGAS strain, BacTiter-Glo luminescence | inhibition, % at 7.5 µM | 6 h | 300,000 tested, 1.3% active;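 active = mean replicate score, as percent of positive control median, at least 50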;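 note: strain carries kanamycin resistance gene driven by streptokinase promoter and grows in 40 µg/ml kanamycin; loss of luminescence reflects streptokinase promoter inhibition or plain growth inhibition; 0% = median of DMSO wells and 100% = positive control at its reference dose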
# tim10-1 inh = growth inhibitors of tim10-1 mutant yeast, primary screen, luminescence, uHTS; S. cerevisiae tim10-1 ts strain growth, BacTiter-Glo, 24 h; inhibition, % at 20 µM; 330,000 tested, 2.2% active; AID 463190, 2010;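 active = inhibition of at least 40%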;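 note: mutant grown at 25 °C; 0% = DMSO wells with yeast and 100% = wells holding no yeast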
# TIM10 inh = growth inhibitors of isogenic TIM10 control yeast, primary screen, counter-screen for tim10-1 yeast inhibitor project, luminescence, uHTS | S. cerevisiae TIM10 strain growth, BacTiter-Glo luminescence, 24 h | inhibition, % at 10 µM | 330,000 tested, 1.4% active | AID 463195, 2010;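 active = inhibition of 40% or more at the single tested concentration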;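 note: wild-type TIM10 isogenic control strain grown at permissive 25 °C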
# PfHsp90 set2 = growth inhibition of PfHsp90-expressing yeast, primary screen, antimalarial PfHsp90 inhibitor project, S. cerevisiae, BacTiter-Glo luminescence, single point, set 2 | BacTiter-Glo ATP, 48 h; yeast lacking PDR1 and PDR3 efflux regulators | inhibition, % at 9.4 µM | 310,000 tested, 0.32% active;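 active = every replicate shows inhibition above about 80%, whatever the replicate mean, limit read from the data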;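 note: 0% = DMSO neutral controls and 100% = 20 µM radicicol positive controls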
# NLRP3 yeast inh = NALP3 inflammasome inhibitors in reconstituted yeast, primary screen, luminescence, uHTS; inhibition, % at 10 µM; 330,000 tested, 0.39% active; AID 2825, 2010; Yeast reconstituted NLRP3/ASC/caspase-1, beta-gal luminescence, 24 h;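 active = inhibition of 50% or more; inactive = inhibition below 50%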;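 note: plate controls were induced DMSO wells for no effect and uninduced yeast grown without galactose for full effect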
# tim23-1 confirm = tim23-1 mutant yeast growth inhibitors, confirmation, luminescence, single concentration; shares compounds with tim23-1 inh; 4,400 tested, 83% active; inhibition, % at 20 µM; S. cerevisiae tim23-1 growth, BacTiter-Glo luminescence, 24 h;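 active = inhibition above about 39% in either of two replicate wells at 20 µM, limit read from the data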;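 note: temperature-sensitive tim23-1 mutant grown at 25 °C; 0% = DMSO wells with yeast and 100% = medium wells without yeast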
# The depositor's hits bear a star; ? = inconclusive; nt = no result given.
SMILES,tim23-1 inh,SKKanGAS inh,tim10-1 inh,TIM10 inh,PfHsp90 set2,NLRP3 yeast inh,tim23-1 confirm
O=C(CSc1ccccc1)N/N=C/c1ccccc1O,52.3*,4.7,24.5,18.9,-19.1,25.3,55.2*
CC(=O)NC(c1ccc(C)cc1)c1cc([N+](=O)[O-])c2cccnc2c1O (configuration not stated),-12.7,?,36.6,25.1,-16.7,22.3,nt
O=C(Cn1sc2ccccc2c1=O)N1CCN(C(=O)c2ccco2)CC1,15.3,0.5,19.5,-8.0,-5.8,-3.1,nt
Cc1ccccc1CSc1nnc(NC(=O)C2COc3ccccc3O2)s1 (configuration not stated),14.5,18.1,25.6,17.2,-21.9,9.1,nt
Cc1cc(C)c(C(CC(=O)c2cccs2)C(C#N)C#N)c(C)c1 (configuration not stated),52.2*,4.4,31.0,29.0,19.2,10.1,37.4
O=C(COc1ccccc1-c1ccccc1)N/N=C/c1ccncc1,52.7*,3.2,16.1,14.2,-8.7,33.6,44.5*
O=c1cc(-c2cccc(Br)c2)nc(-c2ccccc2F)o1,63.4*,1.2,30.4,20.8,-7.5,9.5,56.6*
CCN(CC)S(=O)(=O)c1csc(C(=O)NC2CCCCC2)c1,96.1*,-5.6,-2.9,-15.4,nt,0.6,17.1
Cc1cccc(/C=N/NC(=O)c2c(-c3ccccc3)noc2C)c1O,53.3*,8.1,24.4,33.1,-20.5,12.6,51.0*
O=C(Nc1cccc(F)c1)N1CC=C(c2ccc(Cl)cc2)CC1,59.1*,13.1,37.1,37.4,10.2,17.0,72.1*
Cc1cc(N)n2nc(-c3ccccc3)c(-c3ccccc3)c2n1,59.4*,-9.4,15.6,9.8,-4.5,24.4,46.5*
Oc1c(Br)cc(Br)c(/C=N/n2c(-c3ccccc3)n[nH]c2=S)c1Br,55.8*,29.7,28.8,21.0,118.8*,20.2,50.9*
C/C(=N\NC(=O)c1ccccc1OCCOc1ccccc1)c1ccccc1F,53.4*,nt,9.8,3.2,nt,10.8,37.2
CN1CCN(c2nc(-c3ccccc3)cc(C(F)(F)F)n2)CC1,15.4,5.4,19.6,12.7,1.5,19.5,nt
O=C(COc1ccccc1)NCC(=O)N/N=C/c1ccc(Br)cc1,4.5,-3.7,11.3,15.9,34.0,18.5,nt
O=C(CSc1nnc2ccc(-c3cccnc3)nn12)Nc1cccc(F)c1,22.5,-4.3,11.9,3.7,28.0,13.5,nt
COc1ccccc1NC(=S)NCCSc1ccc(Cl)cc1,54.0*,7.3,33.0,39.5,-1.4,6.8,50.2*
O=C(CSc1nc2ncccc2[nH]1)Nc1ccccc1-c1ccccc1,-3.7,13.1,6.2,7.1,9.6,12.5,nt
COC(=O)c1ccc2nc(NC(=O)C3CC3)sc2c1,51.3*,-3.1,33.7,32.9,12.2,16.4,50.4*
O=C(O)c1ccccc1NSc1ccccc1[N+](=O)[O-],11.2,8.7,27.5,20.5,-43.6,5.4,nt
Cc1nc2ccccc2nc1Nc1cccc(Cl)c1,61.0*,-2.2,38.9,26.2,-58.8,18.0,41.4*
O=C(O/N=C(/c1ccccc1)c1ccncc1)c1cccc(F)c1,37.5,2.0,29.1,38.5,-16.0,6.7,nt
Cc1nc(Nc2ccccc2)sc1C(=O)Nc1ccccc1,55.1*,-6.5,-12.4,11.5,-1.5,34.0,53.2*
Cc1ccc(/C=N/NC(=O)c2cc3c(ccc4ccccc43)o2)o1,56.5*,-7.4,-33.3,14.0,13.4,48.1,46.1*

# Assay outcomes: PubChem BioAssay, several laboratories
